In PubChem BioAssay (NCI) one finds growth inhibition data, which are given here for 40 molecules.

About 79,000 compounds went through this panel and 15% of them were active in at least one assay; those are over-represented in the sample as a whole. Values without a mark were called inactive. No stated cut-off is given here; in the data, active means growth inhibition above about 70%; inactive means the rest.

One experiment in a line: NCI Yeast Anticancer Drug Screen. Data for the sgs1 mgt1 strain (AID 161).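 Further: 0% = growth of cultures given vehicle only.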 The settings on record: S. cerevisiae sgs1 mgt1 strain, at 50.0 µM, stronger effect = higher value. In short, it runs like this:
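Percent growth inhibition was derived by comparing compound-exposed mutant yeast with vehicle-exposed cultures. The strain carries alterations in DNA damage repair.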
Take `Cc1cc(=O)c2cc3ccc4cccc5ccc(c2[nH]1)c3c45`: the growth inhibition was -10.1%.
Still for that read-out and setting: then `CCC1CC(=O)NC(=O)NC1=O` (stereo not given), with -3.75%.
On the same count and under the same terms, then `Cc1c(-c2ccccc2)[nH]n(C2=NCCN2)c1=O`, with -31.4%; and `CC(C)OP(=O)(OC(C)C)C1C(P(=O)(OC(C)C)OC(C)C)C(F)(F)C1(F)F` (stereo not given), with -7.35%; and `COC(=O)CN(c1c(C)cc(C)c(N)c1C)S(=O)(=O)c1ccccc1`, with 4.65%.
Still for that read-out and setting: for `O=S(=O)(Oc1cccc2ccccc12)c1ccc(Br)cc1` the value was 10.2%.
In the case of `COC(=O)C1(C2CCc3cc(OC)ccc3C2=O)NC(=S)NC(=O)C1C#N` (stereo not given), the growth inhibition was -18.2%.
As to `O=C1O/C(=C(\Br)c2ccc([N+](=O)[O-])cc2)c2ccccc21`, the growth inhibition is 19.4%.
On the same count and under the same terms, for `Cn1nnc2c(C(N)=O)ncn2c1=O` the value was -28.5%.
As for `N#Cc1c(-c2ccccc2)cn2c1[nH]c(=O)c1ccccc12`, the growth inhibition is 11.2%.
The same measure, in the same setting: for `O=C1OC(c2ccc(Cl)cc2)=N/C1=C\c1c(Cl)cccc1Cl` the value was 11.9%.
For the molecule `C=CSC(=S)Sc1ccccc1`, the growth inhibition was -1.15%.
The same measure, in the same setting: for `CCC[n+]1cccc(C#N)c1` the value was -7.35%.
The same measure, in the same setting: for `CC1(C)C(c2ccccc2)C12CCC1(C2=O)C(c2ccccc2)C1(C)C` (stereo not given) the value was -36%; for `CC(O)(c1ccccc1)C1CC1c1ccccc1` (stereo not given), 20.8%; for `CCC(=O)N1NC(=O)C(CC)(CC)C1=O`, 11.1%.
Still for that read-out and setting: then `CCOC(=O)C1=C(Nc2ccc(Cl)c(Cl)c2)OC/C1=N\NC(=O)Cc1ccccc1`, with -4.05%; and `COC(=O)C(=O)C1CCc2c(C(=O)OC)nc3[nH]n(-c4ccccc4)c(=O)c3c21` (stereo not given), with 4.2%; and `Cc1cc2n(n1)C(=O)CC(=O)C2`, with 2.25%.
Regarding `O=[N+]([O-])c1ccc(Nc2ccccc2)c2nonc12`, the growth inhibition was -0.1%.
Still for that read-out and setting: for `CCC(CC)C(=O)OCCOc1ccccc1` the value was 3.95%; for `c1ccc(CCN(CCc2ccccn2)CCc2ccccn2)nc1`, 0.35%.
Consider `COC(=O)CCC(=O)CC(=O)C1=NS(=O)(=O)c2nc(S(N)(=O)=O)c(Cl)cc2N1`, for which the growth inhibition is -14.8%.
The same measure, in the same setting: for `O=c1[nH]c(=O)n(C2CC(O)C(CO)O2)cc1C#Cc1ccc(C(F)(F)F)cc1` (stereo not given) the value was 5%; for `O=c1c2n(c(=O)c3n1CCC=3)CCC=2`, -0.6%; for `CCCC(=O)OCc1ccc(Cl)cc1Cl`, 14.8%.
The same measure, in the same setting: then `CC(=O)n1ccc(=O)[nH]c1=O`, with 0.45%.
Same read-out and setting: then `CCOC(=O)/C(C#N)=C/c1ccc(Cl)cc1`, with -13.1%; and `COc1ccc(CSc2n[nH]c(=O)[nH]c2=S)cc1`, with -10.4%.
As to `CCOC(OCC)C(N)=O`, the growth inhibition was -1.6%.
The same measure, in the same setting: for `CCCCCOc1ccc(C2=C(c3ccccc3)C(=O)C(c3ccccc3)=C2c2ccccc2)cc1` the value was 33.5%.
Consider `c1cnn([B-]2(n3cccn3)n3ccc[n+]3[B-](n3cccn3)(n3cccn3)n3ccc[n+]32)c1`, for which the growth inhibition is 9.2%.
In the case of `CC(=O)NC1C(SC(=O)NCCCl)OC(COC(C)=O)C(OC(C)=O)C1OC(C)=O` (stereo not given), the growth inhibition was -3.2%.
`Nc1nc(SCCc2ccccc2)c2[nH]cnc2n1`: the growth inhibition is -42.6%.
Same read-out and setting: then `CC(=O)N(C(=O)CC(=O)NN)c1ccc(Cl)cc1`, with 3.65%; and `Cc1ccc(CCn2cnc3c(N(CCO)CCO)ncnc32)cc1`, with -6.85%.
The same measure, in the same setting: then `CCCNC(=O)Nc1ccccc1OCC`, with -8.6%; and `CC1(CO)CSC(Nc2ccc(F)cc2)=N1` (stereo not given), with 14.8%.
Consider `NC(=O)COc1c(Br)cc(Br)cc1Br`, for which the growth inhibition was -12.1%.
Consider `O=c1c2c(c(=O)c(=O)c1=O)Nc1ccccc1N2`, for which the growth inhibition was 11.6%.

The next experiment in a line: NCI Yeast Anticancer Drug Screen. Data for the cln2 rad14 strain (AID 165).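 Further: 0% = growth equal to vehicle treated cultures.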 The conditions noted are these: S. cerevisiae cln2 rad14 strain, at 50.0 µM, stronger effect = higher value. The essentials:
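Readout is yeast growth inhibition versus vehicle-treated controls, using a strain with cln2 and rad14 alterations exposed to compound.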
Take `Cc1cc(=O)c2cc3ccc4cccc5ccc(c2[nH]1)c3c45`: the growth inhibition was -24.3%.
On the same count and under the same terms, for `CCC1CC(=O)NC(=O)NC1=O` (stereo not given) the value was 12.1%; for `Cc1c(-c2ccccc2)[nH]n(C2=NCCN2)c1=O`, -6.35%; for `CC(C)OP(=O)(OC(C)C)C1C(P(=O)(OC(C)C)OC(C)C)C(F)(F)C1(F)F` (stereo not given), -2.65%.
Regarding `COC(=O)CN(c1c(C)cc(C)c(N)c1C)S(=O)(=O)c1ccccc1`, the growth inhibition is 5.4%.
`O=S(=O)(Oc1cccc2ccccc12)c1ccc(Br)cc1`: the growth inhibition was -9.75%.
On the same count and under the same terms, for `COC(=O)C1(C2CCc3cc(OC)ccc3C2=O)NC(=S)NC(=O)C1C#N` (stereo not given) the value was -4.05%; for `O=C1O/C(=C(\Br)c2ccc([N+](=O)[O-])cc2)c2ccccc21`, 0.85%; for `Cn1nnc2c(C(N)=O)ncn2c1=O`, -25.2%.
Still for that read-out and setting: for `N#Cc1c(-c2ccccc2)cn2c1[nH]c(=O)c1ccccc12` the value was 5.45%; for `O=C1OC(c2ccc(Cl)cc2)=N/C1=C\c1c(Cl)cccc1Cl`, 11.9%.
Still for that read-out and setting: then `C=CSC(=S)Sc1ccccc1`, with 3.45%.
On to `CCC[n+]1cccc(C#N)c1`, for which the growth inhibition is -24.9%.
Regarding `CC1(C)C(c2ccccc2)C12CCC1(C2=O)C(c2ccccc2)C1(C)C` (stereo not given), the growth inhibition is -6.8%.
`CC(O)(c1ccccc1)C1CC1c1ccccc1` (stereo not given): the growth inhibition is -17.2%.
The same measure, in the same setting: then `CCC(=O)N1NC(=O)C(CC)(CC)C1=O`, with 10.7%; and `CCOC(=O)C1=C(Nc2ccc(Cl)c(Cl)c2)OC/C1=N\NC(=O)Cc1ccccc1`, with -12%; and `COC(=O)C(=O)C1CCc2c(C(=O)OC)nc3[nH]n(-c4ccccc4)c(=O)c3c21` (stereo not given), with -30.2%.
On the same count and under the same terms, for `Cc1cc2n(n1)C(=O)CC(=O)C2` the value was -24.4%.
On the same count and under the same terms, for `O=[N+]([O-])c1ccc(Nc2ccccc2)c2nonc12` the value was 26.4%; for `CCC(CC)C(=O)OCCOc1ccccc1`, -20.2%; for `c1ccc(CCN(CCc2ccccn2)CCc2ccccn2)nc1`, 0.3%.
Consider `COC(=O)CCC(=O)CC(=O)C1=NS(=O)(=O)c2nc(S(N)(=O)=O)c(Cl)cc2N1`, for which the growth inhibition is -24.6%.
The same measure, in the same setting: then `O=c1[nH]c(=O)n(C2CC(O)C(CO)O2)cc1C#Cc1ccc(C(F)(F)F)cc1` (stereo not given), with -2.45%.
Same read-out and setting: then `O=c1c2n(c(=O)c3n1CCC=3)CCC=2`, with -25.1%.
For the molecule `CCCC(=O)OCc1ccc(Cl)cc1Cl`, the growth inhibition is 7.75%.
Turning to `CC(=O)n1ccc(=O)[nH]c1=O`, the growth inhibition is -38.8%.
Same read-out and setting: for `CCOC(=O)/C(C#N)=C/c1ccc(Cl)cc1` the value was 0.85%; for `COc1ccc(CSc2n[nH]c(=O)[nH]c2=S)cc1`, -12.1%; for `CCOC(OCC)C(N)=O`, 11.3%.
`CCCCCOc1ccc(C2=C(c3ccccc3)C(=O)C(c3ccccc3)=C2c2ccccc2)cc1`: the growth inhibition was 26.9%.
Take `c1cnn([B-]2(n3cccn3)n3ccc[n+]3[B-](n3cccn3)(n3cccn3)n3ccc[n+]32)c1`: the growth inhibition is -8.85%.
Same read-out and setting: then `CC(=O)NC1C(SC(=O)NCCCl)OC(COC(C)=O)C(OC(C)=O)C1OC(C)=O` (stereo not given), with -16.8%.
On the same count and under the same terms, for `Nc1nc(SCCc2ccccc2)c2[nH]cnc2n1` the value was -16.6%; for `CC(=O)N(C(=O)CC(=O)NN)c1ccc(Cl)cc1`, 26.3%; for `Cc1ccc(CCn2cnc3c(N(CCO)CCO)ncnc32)cc1`, 15.6%.
For the molecule `CCCNC(=O)Nc1ccccc1OCC`, the growth inhibition was -68%.
The same measure, in the same setting: for `CC1(CO)CSC(Nc2ccc(F)cc2)=N1` (stereo not given) the value was 14.8%; for `NC(=O)COc1c(Br)cc(Br)cc1Br`, -3.75%.
On to `O=c1c2c(c(=O)c(=O)c1=O)Nc1ccccc1N2`, for which the growth inhibition is 34.7%.
